Data: PubChem BioAssay (Tox21)
Records with an inconclusive call do not appear. The source made the active and inactive calls. Calls come from the whole dose curve.

How the values were obtained:
[1] = target: Acetylcholinesterase (Homo sapiens) (UniProt P22303); assay: Acetylcholinesterase (AChE) small molecule antagonists: colormetric cell-based qHTS assay (AID 1347395); note: nearly all actives have a fitted effect of over 30% in size
Procedure, shortened: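 Colorimetric read-out: DTNB detects thiocholine released when cellular AChE in SH-SY5Y cells hydrolyses acetylthiocholine. Cells attached overnight, received compound for 30 min at 37 C, then substrate mix for 90 min at 37 C.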

[2] = target: Acetylcholinesterase (Homo sapiens) (UniProt P22303); assay: Acetylcholinesterase (AChE) small molecule antagonists: enzyme-based qHTS assay (AID 1347397); details: Potency: AChE enzyme activity inhibition; outcome: AChE enzyme activity inhibition; note: nearly all actives have a fitted effect of over 55% in size
Procedure, shortened: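 Recombinant human AChE (50 mU/mL) preincubated with compound 30 min at room temperature; acetylthiocholine plus DTNB then added, and thiocholine formation read colorimetrically after 10 min at room temperature. DMSO served as vehicle control.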

[3] = target: Acetylcholinesterase (Homo sapiens) (UniProt P22303); assay: Acetylcholinesterase (AChE) small molecule antagonists: fluorescence cell-based qHTS assay (AID 1347398); details: Potency: AChE activity; outcome: AChE activity; note: nearly all actives have a fitted effect of over 50% in size
Procedure, shortened: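 SH-SY5Y cells (2000/well), attached overnight, incubated with compound 30 min at 37 C. Acetylthiocholine plus Thiolite Green then added for 40 min at room temperature. Thiocholine fluorescence (Ex/Em 490/520 nm) reports cellular AChE activity.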

[4] = target: Acetylcholinesterase (Homo sapiens) (UniProt P22303); assay: Acetylcholinesterase (AChE) small molecule antagonists: enzyme-based qHTS assay with human liver microsomes (AID 1347399); details: Potency: qHTS inhibition; outcome: qHTS inhibition; note: nearly all actives have a fitted effect of over 60% in size
Procedure, shortened: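 Recombinant human AChE (50 mU/mL in the enzyme mix) and human liver microsomes (0.25 mg/mL final) were preincubated with compound and NADPH (0.25 mg/mL final) for 30 min at 37 C. Acetylthiocholine/DTNB was then added; thiocholine was read colorimetrically after 10 min at room temperature.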
% is set by controls: 0 for no effect and ±100 for the full control effect.

Chain of Acetylcholinesterase (Homo sapiens) (P22303 whole entry, looked up): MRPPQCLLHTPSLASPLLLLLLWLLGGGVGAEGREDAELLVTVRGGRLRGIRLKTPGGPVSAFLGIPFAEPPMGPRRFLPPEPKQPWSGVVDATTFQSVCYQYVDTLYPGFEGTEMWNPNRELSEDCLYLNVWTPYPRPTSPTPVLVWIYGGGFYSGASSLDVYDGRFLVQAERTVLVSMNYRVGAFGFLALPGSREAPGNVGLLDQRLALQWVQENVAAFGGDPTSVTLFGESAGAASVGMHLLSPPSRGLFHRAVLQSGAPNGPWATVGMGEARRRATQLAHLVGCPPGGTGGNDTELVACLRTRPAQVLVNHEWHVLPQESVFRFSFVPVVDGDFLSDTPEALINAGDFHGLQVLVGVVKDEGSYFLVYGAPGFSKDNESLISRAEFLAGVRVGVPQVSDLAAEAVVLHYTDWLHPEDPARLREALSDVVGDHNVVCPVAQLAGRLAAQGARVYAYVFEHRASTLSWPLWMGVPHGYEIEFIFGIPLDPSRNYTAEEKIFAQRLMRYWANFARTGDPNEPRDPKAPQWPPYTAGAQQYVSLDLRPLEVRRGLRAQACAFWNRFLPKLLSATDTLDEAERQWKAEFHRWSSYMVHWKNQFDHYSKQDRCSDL

Brc1cc2ccccc2c2ccccc12
inactive: Potency [1] | Potency [2] | Potency [3] | Potency [4]

NC(=O)CCCCC(N)=O
inactive: Potency [1] | Potency [2] | Potency [3] | Potency [4]

Cc1ccc(S)cc1
inactive: Potency [1] | Potency [2] | Potency [3] | Potency [4]

CC1(CO)CN(c2ccccc2)NC1=O (stereo not given)
inactive: Potency [1] | Potency [2] | Potency [3] | Potency [4]

Clc1nc2ccccc2nc1Cl
inactive: Potency [1] | Potency [2] | Potency [3] | Potency [4]

NC(=O)c1ncn([C@@H]2O[C@H](CO)[C@@H](O)[C@H]2O)c1N
inactive: Potency [1] | Potency [2] | Potency [3] | Potency [4]

C[C@H]1O[C@@H](n2cc(F)c(=O)[nH]c2=O)[C@H](O)[C@@H]1O
inactive: Potency [1] | Potency [2] | Potency [3] | Potency [4]

CC1(C)C(=O)N(Br)C(=O)N1Cl
inactive: Potency [1] | Potency [2] | Potency [3] | Potency [4]

Cc1ccc(N)nc1
inactive: Potency [1] | Potency [2] | Potency [3] | Potency [4]

C=CCOc1ccccc1OCC(O)CNC(C)C (stereo not given)
inactive: outcome [1] | outcome [2] | outcome [3] | outcome [4]

NC(=O)Nc1ccc(Cl)c(Cl)c1
inactive: Potency [1] | Potency [2] | Potency [3] | Potency [4]

CC(C)(C)OC(=O)N1C[C@@H](F)C[C@H]1C(=O)O
inactive: Potency [1] | Potency [2] | Potency [3] | Potency [4]

O=C1OC(=O)c2ccccc21
inactive: Potency [1] | Potency [2] | Potency [3] | Potency [4]

COc1ccc(-c2cc(=S)ss2)cc1
inactive: Potency [1] | Potency [2] | Potency [3] | Potency [4]

Oc1cccc2c(O)cccc12
inactive: Potency [1] | Potency [2] | Potency [3] | Potency [4]

O=c1[nH][nH]c(=O)c2cc([N+](=O)[O-])ccc12
inactive: Potency [1] | Potency [2] | Potency [3] | Potency [4]

CC(C)c1cccc(C(C)C)c1NC(=O)NS(=O)(=O)c1cc(C(C)(C)O)co1
inactive: Potency [1] | Potency [2] | Potency [3] | Potency [4]

CCCCCOC(=O)CCCC
inactive: Potency [1] | Potency [2] | Potency [3] | Potency [4]

Cc1cccc(C)n1
inactive: Potency [1] | Potency [2] | Potency [3] | Potency [4]

CC(=O)c1cccc([N+](=O)[O-])c1
inactive: Potency [1] | Potency [2] | Potency [3] | Potency [4]

COC(=O)c1ccccc1Cl
inactive: Potency [1] | Potency [2] | Potency [3] | Potency [4]

COc1ccc2sc(C(=O)Nc3nnn[nH]3)c(OC(C)C)c2c1
inactive: Potency [1] | Potency [2] | Potency [3] | Potency [4]

COc1cccc(O)c1O
inactive: Potency [1] | Potency [2] | Potency [3] | Potency [4]

O=C(O)c1cc(=O)c2ccccc2o1
inactive: Potency [1] | Potency [2] | Potency [3] | Potency [4]

CCOC(=O)CC(=O)C(=O)OCC
inactive: Potency [1] | Potency [2] | Potency [3] | Potency [4]

CCCCCCCCC(=O)OCC(C)OC(=O)CCCCCCCC (stereo not given)
inactive: Potency [1] | Potency [2] | Potency [3] | Potency [4]

NS(=O)(=O)c1cc(C2(O)NC(=O)c3ccccc32)ccc1Cl (stereo not given)
inactive: Potency [1] | Potency [2] | Potency [3] | Potency [4]

O=C(O)c1cc(-c2ccc(F)cc2F)ccc1O
inactive: Potency [1] | Potency [2] | Potency [3] | Potency [4]

O=C(CCCl)NCCc1ccccc1
inactive: Potency [1] | Potency [2] | Potency [3] | Potency [4]

CC/C=C\CCOC(C)=O
inactive: Potency [1] | Potency [2] | Potency [3] | Potency [4]

C=CC(=O)NC(C)(C)C
inactive: Potency [1] | Potency [2] | Potency [3] | Potency [4]

CCNC(=O)C(C)OC(=O)Nc1ccccc1 (stereo not given)
inactive: Potency [1] | Potency [2] | Potency [3] | Potency [4]

COc1ccc2c(c1)C(=O)N(CCc1ccc(S(=O)(=O)NC(=O)NC3CCCCC3)cc1)C(=O)C2(C)C
inactive: Potency [1] | Potency [2] | Potency [3] | Potency [4]

c1ccc(CNCc2ccccc2)cc1
inactive: Potency [1] | Potency [2] | Potency [3] | Potency [4]

COCCCOCCCOC
inactive: Potency [1] | Potency [2] | Potency [3] | Potency [4]

CC1=C(O)C(=O)C(C)O1 (stereo not given)
inactive: Potency [1] | Potency [2] | Potency [3] | Potency [4]

O=[N+]([O-])c1cccc(I)c1
inactive: Potency [1] | Potency [2] | Potency [3] | Potency [4]

COc1cc(Cl)ccc1Oc1ccc(Cl)cc1Cl
inactive: Potency [1] | Potency [2] | Potency [3] | Potency [4]

CC(C)=CCC/C(C)=C/C=N/O
inactive: Potency [1] | Potency [2] | Potency [3] | Potency [4]

COC(=O)CCC(=O)O
inactive: Potency [1] | Potency [2] | Potency [3] | Potency [4]

Cc1ccc(NC(N)=O)cc1
inactive: Potency [1] | Potency [2] | Potency [3] | Potency [4]

CCC(=O)OCc1ccc(OC)cc1
inactive: Potency [1] | Potency [2] | Potency [3] | Potency [4]

C[C@@H]1CN(c2c(F)c(F)c3c(=O)c(C(=O)O)cn(C4CC4)c3c2F)C[C@H](C)N1
inactive: activity, negative = inhibition [1] -2.8% [at 23.6 µM] | activity change, negative = inhibition [2] -0.831% [at 23.6 µM] | activity change, negative = inhibition [3] 0.907% [at 23.8 µM] | activity change, negative = inhibition [4] -1.43% [at 23.6 µM]

COc1cc(C=C2CCC/C(=C\c3ccc(O)c(OC)c3)C2=O)ccc1O
inactive: Potency [1] | Potency [2] | Potency [3] | Potency [4]

CC(=O)OC1CCCCC1C(C)(C)C (stereo not given)
inactive: Potency [1] | Potency [2] | Potency [3] | Potency [4]
